In all, about 110,000 compounds were measured (“z-score”: median about -0.1, highest 2% from about 2 on). The list comes from a sample in which the highest values are over-represented; it also holds similar structures and randomly drawn compounds. Active and inactive are the calls of the source.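 The calls were made as follows: active = z-score in the third read window above 3 or below -3; inactive = the rest.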
molecular target: Metabotropic glutamate receptor 8 (Rattus norvegicus) (UniProt P70579); test: rat mGluR8 modulators via GIRK flux, primary screen, cell-based, thallium flux, HTS (AID 488969); settings: HEK293 rat mGluR8, GIRK (G protein-gated inwardly rectifying potassium channel) thallium flux, FluoZin2; at 10 µM; stronger effect = higher value; submaximal glutamate (EC20) added with thallium
Sequence (P70579 whole entry, looked up): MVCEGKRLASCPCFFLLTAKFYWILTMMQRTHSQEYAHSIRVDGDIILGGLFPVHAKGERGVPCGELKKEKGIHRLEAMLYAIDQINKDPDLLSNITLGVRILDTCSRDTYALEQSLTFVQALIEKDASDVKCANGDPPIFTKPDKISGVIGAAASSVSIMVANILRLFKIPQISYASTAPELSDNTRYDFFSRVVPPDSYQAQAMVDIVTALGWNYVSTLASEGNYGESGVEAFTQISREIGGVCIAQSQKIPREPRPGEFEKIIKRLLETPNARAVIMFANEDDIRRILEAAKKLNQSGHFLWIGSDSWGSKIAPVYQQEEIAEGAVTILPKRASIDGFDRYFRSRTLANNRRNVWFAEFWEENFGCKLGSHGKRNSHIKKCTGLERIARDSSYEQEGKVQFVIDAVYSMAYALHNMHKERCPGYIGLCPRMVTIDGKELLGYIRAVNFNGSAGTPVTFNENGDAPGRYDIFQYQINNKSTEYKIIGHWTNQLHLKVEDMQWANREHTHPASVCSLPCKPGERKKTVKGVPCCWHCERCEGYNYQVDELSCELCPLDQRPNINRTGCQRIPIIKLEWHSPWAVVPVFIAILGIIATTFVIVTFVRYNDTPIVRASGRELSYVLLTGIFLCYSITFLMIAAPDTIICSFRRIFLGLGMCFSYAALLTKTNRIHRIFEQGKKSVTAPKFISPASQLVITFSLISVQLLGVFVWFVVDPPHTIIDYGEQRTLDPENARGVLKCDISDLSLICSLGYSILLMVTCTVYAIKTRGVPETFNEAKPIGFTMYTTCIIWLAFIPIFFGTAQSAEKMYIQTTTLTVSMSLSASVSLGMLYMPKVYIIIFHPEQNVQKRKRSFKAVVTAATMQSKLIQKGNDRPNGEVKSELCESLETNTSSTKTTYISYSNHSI

Compound | z-score
CCCc1nc(NCC2CCCO2)c2nnn(Cc3ccccc3)c2n1 (centres undefined) | -0.932
O=C(CSc1ccccc1)NCCSCc1ccccc1 | -0.635
c1cc2c3c(cccc3c1)C(N1CCCCCC1)=N2 | 0.822
CCC(CC)COC(=O)C(C#N)c1nc2ccccc2nc1N1CCN(CC)CC1 (centres undefined) | 2.72
CCN=c1scc(-c2ccco2)n1/N=C/c1ccc(O)cc1 | 6.24 (active)
CN1CCN(CCNC(=O)Nc2ccccc2C(F)(F)F)CC1 | -0.464
O=C(NC1(C(F)(F)F)N=C2SCCN2C1=O)c1ccccc1 (centres undefined) | -0.628
COc1ccc(/C=C2\C(=O)NC(=S)N2C(=O)c2ccc(F)cc2)cc1 | 3.14 (active)
COc1ccc(/C=N/n2c(=S)n(C)c3ccccc32)cc1OC | 0.103
CCC1(C)Cc2c(sc3nc(SC)n(Cc4ccccc4)c(=O)c23)CO1 (centres undefined) | -0.216
Cc1c(C#N)c2ncn(Cc3ccccc3)c(=O)c2n1-c1ccccc1 | -0.85
CCOCC(=O)Nc1nnc(C2CCCCC2)s1 | 0.0573
CC(=O)Nc1ccc(SCC(=O)c2cc(C)n(-c3ccccc3)c2C)cc1 | 0.162
CCNc1nc(NC#N)nc(SCC(=O)OCC)n1 | -0.413
Cc1ccc(NC(=O)NC2CCN(S(=O)(=O)c3ccc(F)cc3)CC2)cc1 | 0.564
O=C(Nc1ccccc1Oc1ccccc1)c1ccccc1F | -0.161
CSc1nc2ccccc2cc1/C=C(\C#N)c1cccc(C)c1 | 3.99 (active)
NCCCCCc1nnc(SCc2ccc(Cl)cc2Cl)o1 | 2.74
Cc1ccc(CSc2ncnc3c2cnn3Cc2ccccc2)cc1 | -0.449
COc1cc(OC)cc(C(=O)NC(=S)Nc2ccc3c4c(cccc24)CC3)c1 | 0.967
CC1(C)CC(=O)CC(=Nc2ccc(C(=O)O)cc2)C1 | 2.15
N#Cc1nc(Cc2ccccc2)oc1N1CCN(c2cccc(Cl)c2)CC1 | 0.287
CC1(C)CN2C(=S)N(c3ccccc3)C(c3ccccc3)N2C1 (centres undefined) | -0.619
CCC(C)NC(=O)COc1ccc(Br)c(C)c1 (centres undefined) | 0.482

Compound | z-score
Cc1ccc(NC(=S)c2nc3ccccc3s2)cc1 | 0.791
COc1ccc(S(=O)(=O)N(Cc2nc3ccccc3c(=O)[nH]2)C2CCCC2)cc1 | 2.49
O=C(CNC1CCCCCC1)Nc1ccccc1N1CCCCC1 | -0.23
CCCn1cc(NC(=O)C2CC(c3cccc(Br)c3)=NO2)cn1 (centres undefined) | -0.352
O=C(NCCCN1CCCCC1)c1ccc2c(=O)n(CCc3ccccc3)c(=O)[nH]c2c1 | 1.16
COc1ccc(Cn2c(O)cc(=O)[nH]c2=O)cc1 | 0.277
COc1ccc(NC(=O)CN2C(=O)C(C)Oc3ccccc32)cc1 (centres undefined) | -0.12
CCCn1nnc(NC(=O)COc2ccc(CC)cc2)n1 | -0.0151
C=CCn1c(SCC(=O)Nc2sccc2C(N)=O)nc2ccccc2c1=O | -0.59
Cc1occc1C(=O)Nc1ccccc1NC(=O)c1ccoc1C | 0.13
C=CCN(CC=C)S(=O)(=O)c1ccc(NC(=S)NC(=O)/C=C/c2ccc(C)cc2)cc1 | -0.0815
CCCCn1c(SCC(=O)NCc2ccco2)nc2ccccc2c1=O | 6.36 (active)
Cc1ccc(NC(=O)CSc2nc3ccccc3c(=O)n2CCCN2CCCCC2)cc1C | 0.975
CC(=O)/C(=N\Nc1cccc(Cl)c1)Sc1cccc2cccnc12 | 0.635
O=C(Cc1ccccc1)N/N=C/c1cccn1-c1ccc([N+](=O)[O-])cc1 | 3.83 (active)
O=C(NC1CC1)c1cc2c(s1)-c1ccccc1OC2 | -0.272
CC(C)(C)c1ccc(C(=O)NC(=S)NCC2CCCO2)cc1 (centres undefined) | 1.62
O=C(CSc1nc(CCC2CCCC2)nc2ccccc12)NCc1ccc2c(c1)OCO2 | 8.15 (active)
COc1ccc(/C=N/NC(=O)CSc2nnc(C)n2-c2ccccc2)c(OC)c1OC | -0.14
CCN(CC)c1ccc2cc(-c3nnc(-c4ccccc4)o3)c(=O)oc2c1 | 2.42
COC(=O)c1nn(Cc2ccccc2)c(=O)c2ccccc12 | 0.721
Cc1cc(C)c2oc(C(=O)Nc3nnc(C(C)C)s3)cc(=O)c2c1 | -0.0364
O=C(Cn1nnc(-c2ccccc2F)n1)Nc1ccc2c(c1)OCO2 | 2.41
O=C(C1CCCN1S(=O)(=O)c1cccc2cccnc12)N1CCc2ccccc2C1 (centres undefined) | -0.115

Compound | z-score
Cc1onc(-c2ccccc2)c1C(=O)NCCc1ccc(Cl)cc1 | 0.00877
CCN(CC)S(=O)(=O)c1cccc(S(=O)(=O)N2CCCCC2)c1 | -0.121
O=C(Nc1ccc2oc(-c3ccncc3)nc2c1)c1cccs1 | -1.18
Oc1ccc(CNc2ccccc2)c2cccnc12 | 0.0879
Cc1cccc(OCCn2c(S(=O)(=O)O)nc3ccccc32)c1 | 0.0442
Cc1ccc(C(=O)O)cc1S(=O)(=O)N1CCCC1 | 2.05
COC(=O)c1cccc(NC(=O)CSc2nnc(COc3ccccc3)n2C)c1 | -0.736
COc1ccc(C(=O)NCc2nnc(SCC(=O)NCc3ccc(F)cc3)o2)cc1 | -0.134
CC(=O)N1CCN(S(=O)(=O)c2ccc(S(=O)(=O)NCC(C)C)cc2)CC1 | -0.0339
O=C(O)CC(Cc1ccccc1)c1ccc2c(c1)OCO2 (centres undefined) | 0.249
CCC(CC)C1C(C#N)=C(N)Oc2n[nH]c(-c3ccccc3)c21 (centres undefined) | -0.557
CC1Oc2ccccc2N(CC(=O)NCC2CCCO2)C1=O (centres undefined) | -0.413
CC12CCC(C(=O)N3CCCc4ccccc43)(OC1=O)C2(C)C (centres undefined) | -0.143
COC(=O)c1c(C)[nH]c(C(=O)OCC(=O)NCC(C)C)c1C | -0.00108
O=C(O)COc1ccc(/C=N/n2c(COc3ccccc3)nc3ccccc3c2=O)cc1 | -0.124
O=C(NNC(=O)c1cccnc1SCc1cccc([N+](=O)[O-])c1)c1ccc(F)cc1 | 0.33
COc1ccc(C(=O)COc2ccc(NC(C)=O)cc2)cc1 | -0.0378
Cc1nn(C(C)C(=O)NCc2ccccc2)c(C)c1[N+](=O)[O-] (centres undefined) | 0.375
O=c1c2cc(Cl)ccc2[nH]c(=S)n1Cc1cccs1 | 4.2 (active)
COc1ccc(/C=N/NC(=O)C[n+]2ccccc2)c(OC)c1OC | -0.273
COc1ccccc1NC(=O)c1ccc(S(=O)(=O)N2CCCC2)cc1 | 3.99 (active)
C=C(C)C1CC=C(C)/C(=N\NC(=O)CNc2ccccc2OC)C1 (centres undefined) | 0.0831
CCNC(=S)NNC(=O)c1cccn(Cc2ccc(Cl)cc2Cl)c1=O | -0.0504
COC(=O)Cc1c(C)nc2nc(-c3ccccc3)[nH]n2c1=O | -0.455

Compound | z-score
Cc1ccc(NC(=S)NNC(=O)c2cn(C)nc2C)cc1 | 0.188
COc1ccc(C)cc1NS(=O)(=O)c1ccc(Br)s1 | 0.369
Cc1ccc(NC(=O)CSCCc2ccccn2)nc1 | 0.022
c1ccc2sc(Nc3nc4cc5c(cc4s3)OCO5)nc2c1 | 0.501
O=c1oc2ccccc2cc1-c1csc(NN=C2CCCC2)n1 | -0.3
C/C(=N\NC(=S)NCCc1ccccc1)c1ccc(C)cc1 | 1.67
Fc1cccc2sc(Nc3nc4cc5c(cc4s3)OCCO5)nc12 | 2.25
Cc1ccccc1S(=O)(=O)c1c(C)cc(C)n(C(C)C)c1=O | -0.131
CCCCNC(=O)C1CCCNC1=O (centres undefined) | 0.0768
COC(=O)c1cccc(NC(=S)Nc2cccc(Cl)c2C)c1 | 0.445
S=C1Nc2cc(Cl)ccc2Sc2ccccc21 | 11.3 (active)
N#Cc1nc(COc2cccc(Cl)c2)oc1N1CCCC1 | -0.382
O=C(NCC1CCCO1)C(c1ccc(F)cc1)N(Cc1ccc(F)cc1)C(=O)Cn1nnc(-c2cccs2)n1 (centres undefined) | 2.46
COC(=O)CSc1cnc2ccccc2n1 | 0.141
CCc1cc2c(NCc3ccco3)ncnc2s1 | -0.444
CCCCNC(=O)C(=O)N/N=C/c1cccc(Br)c1 | 0.475
COC(=O)NNC(=O)c1cccc(C)c1 | -0.067
Cc1ccc(-n2nnnc2SCC(=O)Nc2cccc(NC(=O)c3ccco3)c2)cc1C | 1.39
O=C(NC1CCCCC1)C(c1ccc(O)cc1)N(CC1CCCO1)C(=O)C1COc2ccccc2O1 (centres undefined) | 0.338
O=C(Cc1ccccc1)Nc1nnc(-c2cccs2)s1 | 0.154
CCNC(=S)N/N=C(\C)c1cccc([N+](=O)[O-])c1 | 0.559
O=C(CSc1nnnn1-c1cccc(F)c1)Nc1nc2ccccc2s1 | -0.0501
Cn1ncc(Cl)c1C(=O)Nc1ccncc1 | 0.243
CC(C)Cn1c(=O)c(C2=NS(=O)(=O)c3ccccc3N2)c(O)c2ccccc21 | 5.83 (active)

Compound | z-score
CCCCN(CCCC)CCn1cnc2c([nH]c3ccc(OC)cc32)c1=O | 0.258
COc1cc(/C=N/OCC(=O)Nc2ccc(OC(F)F)cc2)ccc1OCc1ccccc1 | -0.0267
Cc1noc(/C=C/N(C)C)c1S(=O)(=O)NC1CCCCC1 | -0.658
CCOC(=O)c1cn(-c2ccccc2CO)c2c(F)c(F)c(F)cc2c1=O | -0.237
O=C1CC(C(=O)Nc2ccccc2)C2(CCCC2)O1 (centres undefined) | -0.154
Cc1ccccc1N=Nc1c(C)[nH]n(C(N)=S)c1=O | 2.97
Nc1ncnc2c1ncn2CCNCCc1ccccc1 | -0.981
Cc1nc(=S)c2ccccc2[nH]1 | 1.49
Cc1ccc(NC(=O)CCNC(=O)c2ccccc2Cl)cc1S(=O)(=O)N(C)C | -0.00648
CCN(CC)CCn1c(=S)[nH]c2ccc(Cl)cc2c1=O | 1.01
COc1ccc(CCC(=O)NCc2cnn(C)c2)cc1 | 3.37 (active)
COc1ccc(OCC(=O)NNC(=O)c2cccs2)cc1 | 0.919
Cc1c(Cl)cccc1NC(=S)/C(=C(\[O-])c1ccc(Cl)s1)[n+]1ccccc1 | 2.24
CCC(=O)Nc1cccc(NC(=S)NC(=O)c2ccc(Cl)cc2Cl)c1 | 0.0528
NC(=O)/C=C\c1cn(-c2ccccc2)nc1-c1ccc2c(c1)OCCO2 | 2.14
O=c1c2cc(N3CCOCC3)ccc2[nH]c(=S)n1CCCN1CCCC1 | -0.171
COc1ccc(NC(=O)c2cccc(F)c2)cc1Cl | -0.393
O=C(OCC#CCSc1nnc(-c2ccncc2)o1)c1cccs1 | -0.0957
CC(=Nc1ccccc1)C1=C(O)CCCC1=O | -0.104
CCC(C)NC(=O)CSc1nc2c(sc(=S)n2Cc2ccco2)c(=O)n1-c1ccccc1 (centres undefined) | 0.437
CC(C)CC(=O)NC(=S)Nc1nc(-c2cccc3ccccc23)cs1 | 2.97
CCn1cc(C2=NCCO2)c2ccccc21 | 2.2
S=C(NCc1ccco1)Nc1ccc(N2CCOCC2)cc1 | -0.00184
